PubChem BioAssay (NCATS)

Molecular target: Lysosomal acid glucosylceramidase (Homo sapiens) (UniProt P04062)
Assay: Glucocerebrosidase-p2 (AID 348)
Settings: purified GBA, blue fluorogenic substrate, 40 min; in the data active means potency below about 10 µM; inactive means the rest
Outline: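 Compounds titrated from 0.6 nM upwards against 0.2 nM enzyme in pH 5.9 citric acid/KH2PO4, taurocholate, tween-20; blue fluorogenic substrate 80 uM, 40 min room temperature, stopped and read Ex 365/Em 440 for AC50.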
Potency means the concentration at half of the fitted maximal effect.

Chain of Lysosomal acid glucosylceramidase (Homo sapiens) (P04062 whole entry, looked up): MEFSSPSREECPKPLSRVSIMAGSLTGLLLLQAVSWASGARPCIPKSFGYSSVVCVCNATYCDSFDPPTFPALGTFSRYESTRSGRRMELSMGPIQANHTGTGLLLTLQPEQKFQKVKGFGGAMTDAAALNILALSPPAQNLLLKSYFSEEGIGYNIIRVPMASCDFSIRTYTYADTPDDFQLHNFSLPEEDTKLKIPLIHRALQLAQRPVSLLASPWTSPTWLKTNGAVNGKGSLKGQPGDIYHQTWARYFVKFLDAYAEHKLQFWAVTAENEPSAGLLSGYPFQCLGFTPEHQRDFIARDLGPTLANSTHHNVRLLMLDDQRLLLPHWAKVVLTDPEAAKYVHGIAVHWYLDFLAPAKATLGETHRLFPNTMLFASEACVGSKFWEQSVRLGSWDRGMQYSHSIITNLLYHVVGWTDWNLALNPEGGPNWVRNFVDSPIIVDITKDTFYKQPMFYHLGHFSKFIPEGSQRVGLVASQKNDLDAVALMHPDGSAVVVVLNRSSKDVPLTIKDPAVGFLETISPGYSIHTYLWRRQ

Potency, inactive:
Clc1ccccc1-c1ccc2ncnc(N3CCNCC3)c2c1 > 11.4 µM
COCCn1c(=O)c(-c2cn(C)c3ccccc23)nc2cnc(N3CCOCC3)nc21 > 11.4 µM
CN(C)c1ccc(-c2cc(Nc3ccc(F)cc3)ncn2)cc1 > 11.4 µM
COc1ncc2nc(-c3cccs3)c(=O)n(CCc3ccccc3)c2n1 > 11.4 µM
COc1ncc2nc(-c3ccccc3)c(=O)n(-c3ccccc3)c2n1 > 11.4 µM
Cc1noc(C)c1-c1nccc(N2CCOCC2)n1 > 11.4 µM
FC(F)(F)c1ccccc1-c1cc(NCc2ccccc2)ncn1 > 11.4 µM
Cn1c(=O)c(-c2ccc(Cl)cc2)nc2cnc(Nc3ccccc3)nc21 > 11.4 µM
COc1ccc(Oc2ncc3nc(-c4ccc(Cl)cc4)c(=O)n(C[C@H]4CCCO4)c3n2)cc1 > 11.4 µM
COc1cccc(Nc2ncc3nc(C)c(=O)n(C4CC4)c3n2)c1 > 11.4 µM
COc1cccc(Cn2c(=O)c(-c3cc(F)cc(F)c3)nc3cnc(N(C)C)nc32)c1 > 11.4 µM
CNc1nc(-c2ccc3c(c2)OCO3)nc2ccccc12 11.4 µM
COc1cccc(Cn2c(=O)c(C)nc3cnc(OC)nc32)c1 > 11.4 µM
Cc1nc2cncnc2n(C2CC2)c1=O > 11.4 µM
COCCn1c(=O)c(-c2cc(F)cc(F)c2)nc2cnc(N3CCOCC3)nc21 > 11.4 µM
